Results as given in PubChem BioAssay (Tox21).
Several values for one entry are separate records, joined by “and”; a condition that tells them apart may be missing. Equal entries are not always repeated. Inconclusive results are not listed. The source holds several records for some structures; these can differ, active in one and inactive in another. Activity calls are given as the source filed them. The call rests on the fitted dose curve; in most records, active means well fitted activation curve with a large enough effect in the signal ratio in the repeat runs (not every such curve was filed as active); inconclusive means weak or mixed curves, or effect the other way; inactive means flat fitted curve, though single readings scatter; the % refers to the signal ratio.

biological target: Estrogen receptor beta (Homo sapiens) (UniProt Q92731); experiment: qHTS assay to identify small molecule agonists of the estrogen receptor beta (ER-beta) signaling pathway (AID 1259377); conditions: ER-beta-UAS-bla HEK293T, beta-lactamase FRET ratio, 16 h; series mostly up to 92.4 µM; activation: at the top concentration
Text: U.S. Tox21 Program National Center for Advancing Translational Sciences [NCATS] NIH Chemical Genomics Center [NCGC] U.S. Environmental Protection Agency [EPA] National Institutes of Environmental Health Sciences [NIEHS] National Toxicology Program [NTP] U.S. Food and Drug Administration [FDA] Tox21 Assay Overview: Estrogen receptor (ER), a nuclear hormone receptor, plays an important role in development, metabolic homeostasis and reproduction. Two subtypes of ER, ER-alpha and ER-beta, have similar expression patterns with some uniqueness in both types. Endocrine disrupting chemicals (EDCs) and their interactions with steroid hormone receptors like ER causes disruption of normal endocrine function. To identify the compounds that activate ER signaling, an ER beta-UAS-bla GripTite cell line (Life technologies, Madison, WI, USA) containing a beta-lactamase reporter gene under the control of an Upstream Activator Sequence (UAS) was used to screen Tox21 10K compound library.
Tox21 Assay Protocol Summary: ER-beta-UAS-bla HEK293T cells were dispensed at 2,000 cells/5 uL of assay medium containing 2% charcoal stripped FBS per well into black wall/clear-bottom 1536-well plates using a Multidrop Combi (ThermoFisher Scientific, Waltham, MA) dispenser. After the assay plates were incubated at a 37C and 5% CO2 for 6 hr, 23 nL of compounds dissolved in DMSO, positive controls or DMSO only was transferred to the assay plate by a Pintool station (Kalypsys, San Diego, CA). The plates were incubated at 37C and 5% CO2 for 16 hr. Then 1 uL of LiveBLAzerTM B/G FRET substrate was added using a BioRAPTR FRD (Flying Reagent Dispenser, Aurora Discovery, San Diego, CA). After the plates were incubated at room temperature for 2 hours, fluorescence intensity was measured by an Envision plate reader (PerkinElmer, Shelton, CT).
On the % scale 0 is the no-effect control and ±100 the full control effect; potency means the concentration at half of the fitted maximal effect.

Sequence of Estrogen receptor beta (Homo sapiens) (Q92731 whole entry, looked up): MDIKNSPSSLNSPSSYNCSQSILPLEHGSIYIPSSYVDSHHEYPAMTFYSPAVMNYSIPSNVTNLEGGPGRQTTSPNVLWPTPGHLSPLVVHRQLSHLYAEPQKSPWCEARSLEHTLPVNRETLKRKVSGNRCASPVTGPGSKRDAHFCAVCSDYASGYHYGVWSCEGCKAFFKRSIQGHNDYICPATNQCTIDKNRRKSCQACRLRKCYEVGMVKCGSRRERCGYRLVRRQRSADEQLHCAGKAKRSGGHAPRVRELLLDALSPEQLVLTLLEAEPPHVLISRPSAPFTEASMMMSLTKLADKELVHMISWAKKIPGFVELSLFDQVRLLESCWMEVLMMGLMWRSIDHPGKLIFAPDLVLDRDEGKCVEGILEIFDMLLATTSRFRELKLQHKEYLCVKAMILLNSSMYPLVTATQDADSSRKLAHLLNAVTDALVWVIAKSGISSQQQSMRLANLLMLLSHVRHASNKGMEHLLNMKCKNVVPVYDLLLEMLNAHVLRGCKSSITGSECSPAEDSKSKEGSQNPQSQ

Compound | activation | Potency
CC(O)CN1CCN(CC(=O)[O-])CCN(CC(=O)[O-])CCN(CC(=O)[O-])CC1.[Gd+3] (stereo not given) | 0.498% [at 42.5 µM] (inactive) | –
O=C(O)COc1cc(Cl)c(Cl)cc1Cl | – | inactive
CC(C)(C)OOC(C)(C)CCC(C)(C)OOC(C)(C)C | -0.538% (inactive) | –
CCCCCCCCP(=O)(O)O | -1.87% (inactive) | –
CC(C)(C)NCC(O)c1ccccc1Cl (stereo not given) | 0.91% [at 42.5 µM] (inactive) | –
O=C(Cc1ccccc1)OCCc1ccccc1 | -0.531% (inactive) | –
O=S(=O)(c1ccccc1)c1ccccc1 | -2.17% (inactive) | –
CN[C@@H](C)[C@H](O)c1ccccc1 | -0.215% [at 42.5 µM] (inactive) | –
CC(C)(c1ccccc1)c1cc(-n2nc3ccccc3n2)c(O)c(C(C)(C)c2ccccc2)c1 | 2.09% [at 42.5 µM] (inactive) | –
Clc1ccc(Cl)c(Cl)c1 | – | 59.5 µM (active) and inactive
OCCCl | 8.28% (inactive) | –
C1CCNCC1 | 12.9% (inactive) | –
CC1(C)CC(=O)CC(C)(C)N1[O] | 4.49% (inactive) | –
O=P(OCC(Br)CBr)(OCC(Br)CBr)OCC(Br)CBr (stereo not given) | – | inactive
O=C(N[C@H]1CN2CCC1CC2)c1ccc2c(c1)OCCO2 | 3.94% (inactive) | –
c1ccc2c(c1)-c1cccc3cccc-2c13 | 11.6% (inactive) | –
CN1C[C@H](C(=O)N[C@]2(C)O[C@@]3(O)[C@@H]4CCCN4C(=O)[C@H](Cc4ccccc4)N3C2=O)C=C2c3cccc4[nH]cc(c34)C[C@H]21 | – | inactive
CC(C)(C#N)C(C)(C)C#N | -0.447% (inactive) | –
C=CCOC(=O)C(C)(C)OC(=O)c1cc(-n2c(=O)cc(C(F)(F)F)n(C)c2=O)ccc1Cl | 1.42% (inactive) | –
O=C(N/N=C/c1ccc([N+](=O)[O-])o1)c1cc([N+](=O)[O-])cc([N+](=O)[O-])c1O | 3.53% [at 42.5 µM] (inactive) | –

Compound | activation | Potency
O=C(O)C(Cl)(Cl)Br | 3.01% (inactive) | –
CN(C)N | 1.11% (inactive) | –
COc1ccccc1N1CCNCC1 | 3.39% [at 42.5 µM] (inactive) | –
O=C([O-])c1ccccn1.O=C([O-])c1ccccn1.O=C([O-])c1ccccn1.[Cr+3] | -2.15% (inactive) | –
C=C(C)C(=O)OCCCCOC(=O)C(=C)C | -1.72% (inactive) | –
CC(C)(C)NCC(O)c1cc(Cl)c(N)c(C(F)(F)F)c1 (stereo not given) | 6.62% [at 42.5 µM] (inactive) | –
C[C@]12C=CC3=C4CCC(=O)C=C4CC[C@H]3[C@@H]1CC[C@@H]2O | – | 121 nM (active) and 1.63 µM (active)
CCCSP(=S)(OCC)Oc1ccc(SC)cc1 (stereo not given) | 0.755% (inactive) | –
O=C(NCNC(=O)NC1C(=O)NC(=O)N1CO)NC1C(=O)NC(=O)N1CO (stereo not given) | 2.87% (inactive) | –
COc1cc(CC#N)cc(OC)c1OC | 5.61% [at 42.5 µM] (inactive) | –
COc1ccc(C(=O)c2c(C)n(CCN3CCOCC3)c3ccccc23)cc1 | 0.301% [at 42.5 µM] (inactive) | –
CCCCC1C(=O)NC(=O)N(C2CCCCC2)C1=O (stereo not given) | 10.1% [at 42.5 µM] (inactive) | –
O=C1c2ccccc2C(=O)N1SC(Cl)(Cl)Cl | -10% (inactive) | –
c1ccc2sc(SNC3CCCCC3)nc2c1 | – | inactive
C=CCN1C[C@H](C)N([C@H](c2ccc(C(=O)N(CC)CC)cc2)c2cccc(OC)c2)C[C@H]1C | -0.859% [at 42.5 µM] (inactive) | –
C[C@]12CC[C@H]3[C@@H](CCC4=CC(=O)CC[C@@H]43)[C@@H]1CC[C@@H]2OC(=O)CCc1ccccc1 | – | 3.35 µM (active)
COc1ccc2c(c1OC)C(=O)O[C@H]2[C@@H]1c2cc3c(cc2CCN1C)OCO3 | 3.57% [at 42.5 µM] (inactive) | –
C[N+](C)(C)CCOC(=O)C(O)(c1ccccc1)c1ccccc1 | 5.16% [at 42.5 µM] (inactive) | –
CCCN(CCOc1c(Cl)cc(Cl)cc1Cl)C(=O)n1ccnc1 | – | inactive
CN1CC[C@]23c4c5ccc(O)c4O[C@H]2[C@@H](O)CC[C@H]3[C@H]1C5 | 0.0838% (inactive) | –
